The campaign covered roughly 38,000 compounds. About 1,200 (3.2%) showed an effect of 50% or more. The median lay at about -58%. What follows is part of a selection rich in strong results, with near analogues and random picks from the rest.

The test relates to Plasmodium falciparum. Description: Calibr Malaria Delayed Death Assay SOP. Format: functional, organism-based. Also noted: scale not given: in the data most compounds retested in dose-response had high values. The note with it: concentration 4.99e-06 (unit not given; other assays of the set use mol/L).
For `CNC(=O)CN1CCC(NC2CSCCc3ccccc32)CC1` (centres undefined), the “Percent Effect” value was -108%.

Turning to `Cc1ccc(C2CN(CCS(C)(=O)=O)CCO2)c(C)c1` (centres undefined), the “Percent Effect” value is reported as -57.06%.

On to `Cc1ccc(C(=O)N2CCC3(CCCC3)CC2)c(=O)[nH]1`, for which the “Percent Effect” value is given as -40.97%.

Regarding `CCOCCN1CCN(C(C)C(=O)Nc2ccnn2C(C)C)CC1` (centres undefined), the “Percent Effect” value was -116%.

`COc1ccc(C)nc1NC(=O)CCc1c(C)nn(C)c1C`: the “Percent Effect” value was -87.92%.

As to `CC(C)Nc1nc2c(c(NC3CC3)n1)CCN(Cc1nccn1C)CC2.O=C(O)C(F)(F)F`, the “Percent Effect” value was 75.38%.

Turning to `O=C(c1ccccc1)N1CC[C@H]2C[C@H](c3nnc(C4CC4)o3)O[C@@H]2C1`, the “Percent Effect” value is given as -87.6%.

In the case of `CCn1ccnc1CNCc1ccc(C)cc1OC(C)(C)C`, the “Percent Effect” value is 21.04%.

On to `CN(C)C(=O)CN1CCN(Cc2coc(-c3cccc(F)c3)n2)CC1`, for which the “Percent Effect” value came to -61.15%.

For the molecule `CN(C)C(=O)COCC1CN(C2CCC2)Cc2ncn(C)c21.O=C(O)C(F)(F)F.O=C(O)C(F)(F)F` (centres undefined), the “Percent Effect” value was -81.18%.

On to `CN1CCCC1c1ccc(C(=O)Nc2c3c(nn2C)CCC3)s1` (centres undefined), for which the “Percent Effect” value is recorded as -68.39%.

With `Cn1nnc(NCc2ccc(OCc3ccc(Cl)cc3)cc2)n1`, the “Percent Effect” value is reported as -71.17%.

For `CN1CCCN(C(=O)c2ccnn2-c2ccc3ccccn23)CC1.O=C(O)C(F)(F)F`, the “Percent Effect” value is listed as 69.35%.

`O=C(O)C(F)(F)F.c1ccc(NC[C@@H]2CCC[C@@H]3CN(Cc4cccnc4)C[C@@H]32)nc1`: the “Percent Effect” value was determined as 75.01%.

For the molecule `COc1ccccc1N1CCC(CNS(=O)(=O)c2c(C)nn(C)c2C)C1` (centres undefined), the “Percent Effect” value is -22.9%.

For `CCCNC(=O)c1cc2c(s1)CCN2C(=O)c1ccccc1`, the “Percent Effect” value was -140.9%.

For the molecule `Cc1cc(C)c2nc(C)cc(C(=O)NC(C)c3nnn[nH]3)c2c1` (centres undefined), the “Percent Effect” value was -3.579%.

Consider `Fc1cccc(N2CCCC3(CN(Cc4ccccn4)CCO3)C2)c1.O=C(O)C(F)(F)F.O=C(O)C(F)(F)F.O=C(O)C(F)(F)F` (centres undefined), for which the “Percent Effect” value was -90.59%.

For `CN1CCN(C[C@@H]2CN(C(=O)NCC3CCCCC3)C[C@@H]2CO)CC1`, the “Percent Effect” value was -32.18%.

For `O=C(c1cnccn1)N1CCCC(c2cccc(-n3ccnc3)n2)C1` (centres undefined), the “Percent Effect” value is -38.64%.

On to `Cc1cc(C)n(C2CN(CC(=O)N(C)Cc3ccco3)C2)n1`, for which the “Percent Effect” value is on record as -70.44%.

Turning to `CNc1c(NCc2ccco2)c(=O)c1=O`, the “Percent Effect” value was -69.06%.

`CN(C)CCOCC1CN(C(=O)c2ccsc2)Cc2ccnn2C1.O=C(O)C(F)(F)F.O=C(O)C(F)(F)F` (centres undefined): the “Percent Effect” value is -18.09%.

As for `CC(c1nc(C2CC2)no1)N1CCN(CCN2CCCC2=O)CC1` (centres undefined), the “Percent Effect” value is -34.43%.

Consider `Cc1ccccc1CN(CCN(C)C)Cc1ccc(S(C)(=O)=O)cc1`, for which the “Percent Effect” value is recorded as 79.52%.

Turning to `O=C1CCC2(CCN(CC[C@H](O)c3ccccc3)CC2)CN1CCO`, the “Percent Effect” value is given as -15.36%.

On to `Cn1cc(C[C@H]2[C@H](O)CCN2Cc2ccc3c(c2)OCO3)cn1`, for which the “Percent Effect” value is recorded as -152.7%.

For the molecule `O=C(CNC(=O)C1CC1)Nc1c(F)cccc1Oc1ccccc1`, the “Percent Effect” value is -53.44%.

Regarding `CC(C)CN1C[C@H]2N(c3ncccn3)CCC[C@@]2(C(=O)NCC2CC2)C1`, the “Percent Effect” value was -72.47%.

`Cc1cccc(N2CCC(N3CCC4(CCCNC4=O)C3)CC2)c1C` (centres undefined): the “Percent Effect” value is 41%.

Consider `COc1ccccc1CNC(C)c1ccc2[nH]c(=O)[nH]c2c1` (centres undefined), for which the “Percent Effect” value is given as -107.7%.

Regarding `CC(C)n1ccnc1C1CCN(C(=O)c2cc[nH]n2)CC1`, the “Percent Effect” value was -87.6%.

Turning to `Cc1ccc(CN(Cc2ccncc2)C2CCN(C)CC2)s1`, the “Percent Effect” value is given as 33.34%.

Turning to `CC(C)Cc1cc(C(=O)NCC2CCCN(Cc3ccco3)C2)on1` (centres undefined), the “Percent Effect” value is -23.35%.

Turning to `COc1cc(F)ccc1N1CCN(Cc2nnc(C3CC3)o2)CC1`, the “Percent Effect” value is reported as -5.241%.

Consider `O=C(NC[C@H]1OC[C@@H](NC2CCC2)[C@@H]1O)Nc1ccccc1`, for which the “Percent Effect” value is recorded as -143.1%.

Turning to `CC(C)(C)CNC(=O)c1ccc(C(=O)O)cc1`, the “Percent Effect” value is given as -149.2%.

For the molecule `CN(CCCc1ccccc1)C(=O)c1ccccc1NCC(=O)O`, the “Percent Effect” value was -16.6%.

Take `Cc1cc(CNc2cncc(C(=O)N(C)C)n2)c2[nH]c(C)c(C)c2c1`: the “Percent Effect” value was -64.7%.

On to `CCCN1CCc2nc(N3CCOCC3)nc(NC(C)C)c2C1`, for which the “Percent Effect” value is on record as -40.15%.

For `CCOc1ccc2[nH]c3c(N(C)CC4OCCO4)ncnc3c2c1`, the “Percent Effect” value is -160.2%.

In the case of `Cn1cc(CN(C(=O)c2ccc3ncsc3c2)C2CC2)cn1`, the “Percent Effect” value is -137%.

For `O=C1CCc2cc(-c3csc(CCN4CCOC4=O)n3)c(F)cc2N1`, the “Percent Effect” value is 10.62%.

With `Fc1cccnc1Oc1cc(F)c(CN2CCCC2)c(F)c1`, the “Percent Effect” value is on record as 13.36%.

As to `O=C(CNC(=O)N1CCN(c2cccc(Cl)c2)CC1)Nc1ccccn1`, the “Percent Effect” value was -109.2%.

`O=C(NCCNC(=O)c1ccc(Br)cc1)c1ccc(O)cc1`: the “Percent Effect” value is given as 27.41%.

As for `COCC1c2c(cnn2C)CCN1C(=O)c1cscn1.O=C(O)C(F)(F)F` (centres undefined), the “Percent Effect” value was -119.3%.

As to `CC(=O)N(Cc1noc(C2CC2)n1)C1CCN(Cc2cc(C)on2)C1` (centres undefined), the “Percent Effect” value is given as -9.487%.

For the molecule `COc1ccc(C[C@H]2CN(c3cc(OC)ncn3)CC[C@@H]2OC)cc1.O=C(O)C(F)(F)F`, the “Percent Effect” value was -3.62%.

In the case of `COc1cc(C(=O)NC(C)c2cccs2)cc2c1OCCO2` (centres undefined), the “Percent Effect” value is listed as 13.73%.

`Cn1c(C2CC2)nc2c1CCN(CCOc1ccccc1C#N)C2`: the “Percent Effect” value is -3.674%.

Regarding `Cc1ccc(N2C[C@H]3CCC[C@@H](CN(C)C)[C@H]3C2)nn1.O=C(O)C(F)(F)F`, the “Percent Effect” value is -59.72%.

`CN(C)c1nc(NCc2ccccc2Cn2cccn2)ncc1F`: the “Percent Effect” value is -30.26%.

`Cc1ccc([C@]2(O)CC[C@H]3CN(Cc4cccnc4)C[C@H]32)nc1`: the “Percent Effect” value was -69.34%.

In the case of `Cc1cccc(CNCC2COC3(CCCC3)O2)c1C` (centres undefined), the “Percent Effect” value is listed as -41.87%.

On to `CN1CCN(C(=O)c2cc3occc3n2Cc2ccccc2F)CC1`, for which the “Percent Effect” value is listed as -0.5316%.

In the case of `O=C(C(CNCc1ccccc1O)c1ccccc1)N1CCOCC1` (centres undefined), the “Percent Effect” value is reported as 14.02%.

As to `CC(=O)c1ccc(-c2cc(C(F)(F)F)cc(N(C)C)n2)cc1`, the “Percent Effect” value was -183.7%.

For the molecule `O=C(CCNCc1cccc(O)c1)N1CCc2sccc2C1`, the “Percent Effect” value is on record as 50.25%.

With `c1ccc(CN2CCC(NCCSc3cnn[nH]3)CC2)cc1`, the “Percent Effect” value is -21.85%.

In the case of `Cc1nccn1CCC1CCCCN1C(=O)c1ccc2[nH]nnc2c1` (centres undefined), the “Percent Effect” value is reported as -19.01%.

With `CCc1noc(CN2CCCC(Cn3nc(C)nc3C)C2)n1` (centres undefined), the “Percent Effect” value is -109.5%.

In the case of `CCN1CC2(CC1=O)CN(C(=O)c1ccoc1)CCN(C(=O)N(C)C)C2` (centres undefined), the “Percent Effect” value is reported as -39.9%.

Turning to `CC(O)(CN1CCC(O)CC1)c1cccc(C(F)(F)F)c1` (centres undefined), the “Percent Effect” value is listed as 56.04%.

With `CN(CCc1ccccn1)Cc1nccn1Cc1ccccc1`, the “Percent Effect” value amounted to 56%.

For the molecule `O=C(O)C(F)(F)F.O=C(O)C(F)(F)F.O=C(O)C(F)(F)F.c1cnc(N2CCC3(CCN(Cc4cccnc4)CC3)CC2)nc1`, the “Percent Effect” value was -79.89%.

`CCOC(=O)C(C)NC(=O)N1CCN(c2nc3ccccc3n2C)CC1` (centres undefined): the “Percent Effect” value is recorded as -114%.

Take `NC(=O)C1CCN(CCCNC(=O)Nc2nncs2)CC1`: the “Percent Effect” value is -69.85%.

On to `O=C(Nc1ccccc1OC1CCOC1)c1ccon1` (centres undefined), for which the “Percent Effect” value is on record as -94.04%.

Turning to `CC(C)(C)CNCC1(O)CCCN(Cc2ccccc2F)C1=O` (centres undefined), the “Percent Effect” value worked out at 83.8%.

For `O=C(NCCCNC(=O)c1ccccc1)Nc1ccc(F)cc1F`, the “Percent Effect” value is -135.1%.

Take `COc1ccccc1C1(CNCc2ccc(C#N)cc2)CCOCC1`: the “Percent Effect” value was 76%.

For `Cn1ccnc1CN1CCN(CC(=O)NCc2ccccc2F)CC1`, the “Percent Effect” value was -19.05%.

In the case of `COc1cc(CNC(C)Cn2cccn2)cc(Cl)c1OC.Cl` (centres undefined), the “Percent Effect” value came out at -39.22%.

Regarding `O=C(c1csnn1)N1CCCC(n2cncn2)C1` (centres undefined), the “Percent Effect” value was -97.91%.

With `CC(C)Nc1nc(N2CCCC2)nc2c1CCN(S(C)(=O)=O)CC2.O=C(O)C(F)(F)F.O=C(O)C(F)(F)F`, the “Percent Effect” value stood at 51.48%.

In the case of `O=C(Cn1cc(C2CC2)nn1)N(Cc1ccco1)Cc1cccs1`, the “Percent Effect” value is -76.11%.

`CCOCC1CN(C(=O)c2cccc(C)n2)Cc2cnn(C)c21` (centres undefined): the “Percent Effect” value is -41.72%.

In the case of `Cc1ccc(C(=O)N2CC[C@@]3(O)CCCC[C@H]3C2)cc1`, the “Percent Effect” value is -98.64%.

As for `Cc1cc(C)nc(N2CCC(c3cncc(-n4ccnc4)n3)CC2)n1`, the “Percent Effect” value was -62.28%.

On to `CN1CCN(Cc2ccccc2CNC(=O)c2ccc(Br)cc2)CC1`, for which the “Percent Effect” value amounted to 45.05%.

Turning to `OCC1(O)CCN(Cc2ccc(C3CCCCO3)o2)CC1` (centres undefined), the “Percent Effect” value was -16.13%.

As to `c1ccc(CN2CCC3(COCc4cnc(NCC5CC5)nc43)C2)cc1` (centres undefined), the “Percent Effect” value stood at 50.22%.

As for `Cc1ccsc1C(=O)N1CCC2(CC1)C(=O)N(C)CCN2CC1CC1.O=C(O)C(F)(F)F`, the “Percent Effect” value is listed as -41.45%.

Turning to `c1ccc(CC2(CNCc3ncc[nH]3)CCC2)cc1`, the “Percent Effect” value is 42.05%.

Turning to `CCn1ccc(NS(=O)(=O)c2cccc(COC)c2)n1`, the “Percent Effect” value was -78.42%.

As for `Cc1ccc(C(CNCc2cccn2C)N2CCOCC2)s1` (centres undefined), the “Percent Effect” value was found to be -42.34%.

Consider `CN(C(=O)Cn1nc(-c2cccs2)ccc1=O)C1CCS(=O)(=O)C1` (centres undefined), for which the “Percent Effect” value is reported as -97.97%.

Turning to `CNC1CCN(C2CCN(c3ccc(-c4ccco4)cc3)CC2)CC1`, the “Percent Effect” value came out at 85.81%.

Values taken from ChEMBL document CHEMBL3988442, “University of Dundee, Small-Polar-MMV Screening Library” (2021).
